Reference: PubChem BioAssay AID588719 (Southern Research Specialized Biocontainment Screening …, 2011)
Out of some 1,500 compounds screened, about 920 (61%) were called active. No rule for the calls is given here. So high a share suggests a set chosen from earlier hits. Some of the results follow. Measured potencies and affinities stand elsewhere.

test: Vero 76 cell cytotoxicity, dose response, cytotoxicity control for VEEV inhibitor project (AID 588719); conditions: Vero 76 cells viability, cytotoxicity counter-screen; series mostly up to 25 µM; viability: at the top concentration

Row | SMILES | viability
1 | Cc1ccc(C(C)C)cc1OCC(=O)Nc1nnc(C2CC2)s1 | 83.1% (inactive)
2 | O=c1oc2ccccc2cc1-c1csc(Nc2ccc(O)cc2)n1 | 68.4% (inactive)
3 | COc1cccc(NC(=O)c2ncc(Cl)c(Cl)c2Cl)c1 | 84.3% (inactive)
4 | CCOC(=O)c1ccccc1NC(=O)c1cn(CC)c2nc(C)ccc2c1=O | 91.6% (inactive)
5 | COc1ccc(CCn2c(-c3ccco3)nc3ccccc3c2=O)cc1OC | 89% (inactive)
6 | CCOc1ccccc1C(=O)NC(C(=O)OCn1nnc2ccccc2c1=O)C(C)C (stereo unspecified) | 87.5% (inactive)
7 | CCN1CCN(CCCNC(=O)C2CCCN(c3nc4c(C)cc(C)cc4s3)C2)CC1 (stereo unspecified) | 91.2% (inactive)
8 | CCOC(=O)c1c(NC(=O)c2c(-c3ccccc3)noc2C)sc(C)c1-c1ccccc1 | 50.6% (inactive)
9 | COC(=O)c1c(-c2ccccc2)csc1NC(=O)c1c(-c2ccccc2)noc1C | 61.7% (inactive)
10 | CCCOc1ccc(C(=O)NNC(=S)NC(=O)c2cc(-c3ccc(Cl)cc3)nc3ccccc23)cc1 | 72% (inactive)
11 | O=C(/C=C/c1cccc([N+](=O)[O-])c1)c1ccc2c(c1)OCCO2 | 79.3% (inactive)
12 | CN1C/C(=C/c2ccsc2)C(=O)/C(=C/c2ccsc2)C1 | 94.4% (inactive)
13 | O=C(CC(=O)N/N=C/c1ccc(F)cc1)N/N=C/c1ccc(F)cc1 | 87.4% (inactive)
14 | O=C(CSC1CN(C(c2ccccc2)c2ccccc2)C1)N/N=C/c1ccc(Cl)cc1Cl | 102% (inactive)
15 | NC(=S)NN=C(c1ccc(F)cc1)C1CC1 | 98.5% (inactive)
16 | CCCCCCCCCCCCCCCC(O)C(N)CO (stereo unspecified) | 83.8% (inactive)
17 | O=C(N1CCOCC1)N1c2ccccc2Sc2ccccc21 | 75.8% (inactive)
18 | CN1CCN(C(=O)CCN2C(=O)/C(=C\c3ccc(Cl)cc3Cl)SC2=S)CC1 | 88.9% (inactive)
19 | NC(=O)c1nsc(C(=O)N(c2ccccc2F)C(C(=O)NCc2ccccc2)c2ccc(O)cc2)c1N (stereo unspecified) | 76.7% (inactive)
20 | COC(=O)c1cc2c(N)c(C(=O)c3ccc(Cl)cc3)sc2nc1C(OC)OC | 82.7% (inactive)
21 | COc1cc2cc(C(=O)N3CC(COS(C)(=O)=O)c4ccc(O)cc43)[nH]c2c(OC)c1OC (stereo unspecified) | 35.5% (inactive)
22 | COC(=O)c1ccc(/C=C2/SC(=S)N(CCC(=O)N3CCOCC3)C2=O)cc1 | 78.4% (inactive)
23 | O=C(O)c1ccccc1Nc1ccc(OC(F)F)cc1 | 101% (inactive)
24 | COc1cc2[nH]c3c(N4CCN(c5ccccn5)CC4)ncnc3c2cc1OC | 85.7% (inactive)
25 | Cc1cc(-c2ccccc2)nc(N2CCN(c3ccccn3)CC2)n1 | 84.5% (inactive)
26 | Cc1nc2ccccc2nc(C)c1=NOCc1cccc(F)c1 | 71.2% (inactive)

Row | SMILES | viability
27 | Cc1ccc2oc(C(F)(F)C(F)F)cc(=O)c2c1 | 96.2% (inactive)
28 | O=C(OCc1cn([C@@H]2C[C@H](c3ccc(Cl)cc3)N(C(=O)c3cccs3)C[C@H]2O)nn1)c1ccccc1 | 83% (inactive)
29 | COCCNCC(=O)NC12CC3CC(CC(C3)C1)C2 | 86.3% (inactive)
30 | CC(OCCN(C)C)C(=O)C12CC3CC(CC(C3)C1)C2 (stereo unspecified) | 90.7% (inactive)
31 | Cc1ncc([N+](=O)[O-])n1CC(=O)NCCc1ccccc1 | 95.3% (inactive)
32 | CC1N(C)c2cc(NC(=O)c3ccco3)c(P(=O)(Nc3ccc([N+](=O)[O-])cc3)N3CCOCC3)cc2C1(C)C (stereo unspecified) | 70.7% (inactive)
33 | CCC(NC(=O)CCCc1ccccc1)c1ccccc1 (stereo unspecified) | 91.7% (inactive)
34 | CCOc1ccc2nc3cc(NCc4ccc(OC)cc4)ccc3c(N)c2c1 | 83.8% (inactive)
35 | Cc1ccc(NC(=O)C2CCCN2C(=O)OC(C)(C)C)cc1C (stereo unspecified) | 87.2% (inactive)
36 | COc1ccccc1C=NN=C1c2ccccc2-c2ccccc21 | 83.9% (inactive)
37 | COc1cccc(-c2ccc(NC(=O)C3CCCN(Cc4cnn(C)c4)C3)cc2)c1 (stereo unspecified) | 72.5% (inactive)
38 | COc1cccc(-c2ccc(NC(=O)C3CCCN(Cc4cnn(C)c4C)C3)cc2)c1 (stereo unspecified) | 80.3% (inactive)
39 | O=C1C2CCCN2C(c2ccc(F)cc2)N1c1ccc(Cl)cc1 (stereo unspecified) | 79.2% (inactive)
40 | Cc1cc(NC(=O)c2ccc3nccnc3c2)ccc1Br | 90.1% (inactive)
41 | C[C@@H]1CCCCO[C@H](CN(C)C(=O)NC2CCCCC2)[C@@H](C)CN([C@H](C)CO)C(=O)c2cc(NC(=O)c3ccccc3)ccc2O1 | 93% (inactive)
42 | COc1cccc(CNC(=O)c2cc3oc4ccccc4c3n2C)c1OC | 109% (inactive)
43 | CCC1(c2ccccc2)NC(=S)N(c2ccc(C)cc2)N1 (stereo unspecified) | 84% (inactive)
44 | O=C(COC(=O)CCC(=O)c1ccc(F)cc1)NCc1ccccc1Cl | 101% (inactive)
45 | O=C(Nc1ccc(C(=O)OC[C@@H]2CCCN3CCCC[C@H]23)cc1)c1cccc(Br)c1 | 90.9% (inactive)
46 | CCCCC(=O)NC(c1ccc(Cl)cc1Cl)c1ccc2cccnc2c1O (stereo unspecified) | 40.8% (inactive)
47 | CCC(=O)OC1CCC2C3CCC4CC(=O)C=CC4(C)C3CCC12C (stereo unspecified) | 85.2% (inactive)
48 | CNCCNC[C@H](Cc1cccc2ccccc12)NCCc1ccccc1 | 94.2% (inactive)
49 | Cc1cccc2sc(N(CCCN(C)C)C(=O)c3ccco3)nc12 | 81.4% (inactive)
50 | CCOC(=O)c1c(C)oc2ccc(OCc3cc(C(=O)OC)oc3C)cc12 | 87.8% (inactive)
51 | C=C(C)COc1ccc(-c2nc(N)ncc2-c2ccc(Br)cc2)c(O)c1 | 80% (inactive)
